FAS TE block – blocks the thioesterase domain of human fatty acid synthase; recombinant FAS-TE, OMFH fluorogenic substrate, fluorescence endpoint; inhibition, % at 15 µM; hit rate 0.67% among 360,000; AID 602261;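 active = compounds whose normalised, plate-corrected inhibition of enzyme fluorescence in the single-dose primary screen is 50% or more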
MPTP inh – blocks calcium-induced mitochondrial swelling; isolated mouse mitochondria, Ca2+ swelling absorbance, 30 min; inhibition, % at 10 µM; hit rate 1.4% among 360,000;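 active = inhibition of 50% or more, scaled per plate between neutral and stimulator controls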
NR3A LBD binder – modulates the human NR3A ligand-binding domain; Tm shift relative to glycine control, % at 25 µM; hit rate 2.5% among 340,000; AID 1259313; NR3A LBD differential scanning fluorimetry, Tm shift; 0% = protein alone, 100% = glycine-bound protein;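 active = melting temperature shift of at least 10% of the positive control shift, at one fixed dose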
rCAG RNA binder – binds r(CAG) RNA repeats. hit rate 1.3% among 370,000. inhibition, % at 3 µM. AID 651821. r(CAG) RNA repeat, TO-PRO-1 dye displacement fluorescence;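 active = inhibition above the plate cutoff, the mean of all test compounds on that plate plus 3 SD, cut at about 35% in these data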;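 note: higher means more dye released from RNA so lower well fluorescence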
Myeloid diff 2 – compounds promoting myeloid differentiation. ER-HoxA9 myeloid progenitors, lysozyme-GFP differentiation, flow cytometry. calls only at 10 µM. hit rate 1% among 360,000. AID 624256;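 active = normalized GFP-positive differentiation at or above the plate's own cutoff, the solvent-only control mean plus 3 SD; inconclusive = no clear call, values can overlap the other calls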;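 note: cells exposed to compound for four days before flow analysis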
rCAG bind conf – r(CAG) RNA repeat binding, confirmation; inhibition, % at 3 µM; hit rate 70% among 4,300; shares compounds with rCAG RNA binder; TO-PRO-1 dye displacement fluorescence; AID 652065;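 active = inhibition above a per-plate cutoff, the mean inhibition of sample wells plus 3 SD, cut at about 35% in these data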;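 note: loss of TO-PRO-1 fluorescence as compound displaces dye from 1x1 AA loop RNA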
DNA CAG counter – DNA CAG dye complex inhibition counter-screen | d(CAG) DNA oligo TO-PRO-1 dye displacement, fluorescence | hit rate 94% among 4,300 | AID 652068 | inhibition, % at 3 µM | shares compounds with rCAG RNA binder;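 active = inhibition above its plate's cutoff, the mean test-well inhibition plus 3 SD, cut at about 4.8% in these data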;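 note: hits displace the dye from DNA and so lower well fluorescence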
Numbers stand for hits; – = inactive; ? = inconclusive; · = not tested or not shown. Sampled rows, rich in hits. Any-hit rate of the full collection: about 5.7%.

SMILES	FAS TE block	MPTP inh	NR3A LBD binder	rCAG RNA binder	Myeloid diff 2	rCAG bind conf	DNA CAG counter
CCN(CC)c1ccc(C(=O)OCc2cc(=O)oc3cc(O)ccc23)cc1	–	–	–	35.6	–	42.5	19.5
COc1ccc(-c2cc(-c3ccccc3)nc(SC(C)C(=O)O)c2C#N)cc1 (configuration not stated)	–	–	–	70.5	–	75.7	38.0
CCOc1ccccc1CN1CCN(Cc2ccon2)CC1CCO (configuration not stated)	–	–	–	–	–	·	·
NC(=O)CSc1ncc(-c2ccc([N+](=O)[O-])cc2)[nH]1	–	–	–	–	–	·	·
CC1OC(Oc2ccc3ccc(=O)oc3c2-c2c(O)ccc3cc(Oc4ccc5ccc(=O)oc5c4)c(=O)oc23)C(O)C(O)C1O (configuration not stated)	–	–	–	38	–	–	8.7
Cc1ccc(N2CC(C(=O)Nc3ccc(S(=O)(=O)Nc4nccs4)cc3)CC2=O)cc1C (configuration not stated)	–	–	–	47.6	–	64.4	18.9
COc1ccc(/C(N)=N/OC(=O)Cc2cccs2)cc1OC	–	–	–	–	–	·	·
Cc1cccc(N2C(=O)C(O)=C(C(=O)c3cccs3)C2c2cccc(Oc3ccccc3)c2)n1 (configuration not stated)	–	–	–	45.4	–	40.1	10.3
CN(C)[C@@H]1CCN(c2ccc3c(c2)OCCCN(C2CC2)S3(=O)=O)C1	·	·	·	–	·	·	·
COc1ccc(Cl)cc1NC(=O)C(C)OC(=O)C1=NNC(=O)CC1 (configuration not stated)	–	–	–	–	–	·	·
COc1ccc(-c2csc(C)n2)cc1OC	–	–	–	–	–	·	·
O=C(O)c1ccc(-n2cccc2/C=N\NC(=O)c2cc3cc(Br)ccc3o2)cc1	–	–	–	49.7	–	46.3	14.8
O=C(c1cccc(F)c1F)N1CCCc2ccccc21	–	–	–	–	–	·	·
Cc1cc(NS(=O)(=O)c2ccc(NC(=O)/C=C/c3c(F)cccc3Cl)cc2)no1	–	–	–	62.9	–	50.5	18.8
CCCCC[C@@H]1C=C(C(=O)O)[C@H](c2ccc(Cl)c(Cl)c2)N1S(=O)(=O)c1ccc(C)cc1	–	–	–	85	–	87	53
CC(C)n1c2ccccc2c2cc([N+](=O)[O-])ccc21	–	–	–	–	–	·	·
Cc1cccc(C)c1-n1c(C)cc(/C=N/NC(=O)c2ccncc2)c1C	–	–	–	–	–	·	·
CCN(CC)S(=O)(=O)c1cccc(-c2n[nH]c(=S)n2/N=C/c2ccc(OC)cc2)c1	–	–	–	50	–	46	12
O=C(O)c1[nH]c2ccccc2c1C(c1cc(Br)ccc1O)c1c(C(=O)O)[nH]c2ccccc12	–	–	11	95	–	76	40
CCN1C(=O)S/C(=C/c2c(OCc3ccc(C(=O)O)cc3)ccc3ccccc23)C1=O	–	–	–	50	–	67	27
CC(=O)Nc1ccc(C=NNc2ccc([N+](=O)[O-])cc2S(=O)(=O)Nc2ccccc2C(=O)O)cc1	–	–	29.0	57.0	–	88.7	64.8
Cc1ccc(C(=O)Nc2nc(-c3ccco3)c(-c3ccco3)s2)o1	–	–	–	73.2	–	–	8.1
O=C1C=CC(=O)c2c(O)c(N3CCN(CCOCCO)CC3)c(Br)c(O)c21	–	–	–	53	?	68	36
C[C@@H]1CN([C@@H](C)CO)C(=O)CCCn2cc(nn2)CO[C@H]1CN(C)C(=O)Nc1ccc(C(F)(F)F)cc1	·	·	·	–	·	·	·
COc1ccc(/C=C/C(=O)Nc2cccc(S(=O)(=O)N3CCOCC3)c2)cc1OC	–	–	–	–	–	·	·
O=C([C@@H]1C[C@H]1c1ccccc1)N1CCC(Oc2cccnc2)CC1	·	·	·	–	·	·	·
CCN1C(=O)[C@H]2[C@@H](c3ccc(C)cc3)N3C(=O)N(c4ccc(OC)cc4)C(=O)[C@@]3(Cc3ccccc3)[C@H]2C1=O	–	–	–	–	–	·	·
Cc1ccc(S(=O)(=O)Oc2ccccc2/C=C2/SC(=O)NC2=O)cc1	–	–	–	43.9	–	35.7	7.0

Assay outcomes: PubChem BioAssay, several laboratories
